Assay outcomes deposited in PubChem by The Scripps Research Institute Molecular Screening Center.
SRC2 inh – inhibition of GAL4-SRC2 driven luciferase reporter, primary screen, SRC2 inhibitor project, cell-based, luminescence; Nuclear receptor coactivator 2 (Homo sapiens), Q15596; HEK293 GAL4-SRC2 luciferase reporter; inhibition, % at 9 µM; actives 0.17% (n = 370,000); AID 651957, 2012;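 active = inhibition above the mean inhibition of all tested compounds plus 3 SD, set per campaign, cut at about 52% in these data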;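 also: 0% = DMSO treated cells and 100% = cells given Gossypol at 36 µM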
LRH-1 inv ag – LRH-1 (NR5A2) inverse agonists, primary screen, cell-based, luminescence, HEK293T, StAR-luciferase reporter; Nuclear receptor subfamily 5 group A member 2 (Homo sapiens), O00482; LRH-1 transfected, 24 h; inhibition, % at 3.6 µM; actives 0.13% (n = 360,000); AID 602396, 2012;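 active = inhibition above the mean inhibition of all tested compounds plus 3 SD, cut at about 73% in these data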;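 also: 0% = DMSO wells and 100% = reporter-only cells lacking LRH-1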
SRC1 inh – SRC1 coactivator transcriptional activity inhibitors, primary screen, cell-based, luminescence; Nuclear receptor coactivator 1 (Homo sapiens), Q15788; HEK293 GAL4-SRC1 luciferase reporter; inhibition, % at 3.6 µM; actives 0.12% (n = 360,000); AID 588354, 2011;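 active = inhibition above the campaign mean plus 3 SD, with each screening campaign given its own cutoff, cut at about 60% in these data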;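 also: 0% = DMSO treated cells and 100% = gossypol at 36 µM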
GalR3 antag – GalR3 antagonists in HEK293 cells, primary screen, cell-based, fluorescence readout. Galanin receptor type 3 (Homo sapiens), O60755. HEK293 GalR3-CNG cAMP membrane potential fluorescence; galR3 body fused to GalR1 C-terminus. inhibition, % at 3 µM. actives 0.44% (n = 360,000);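 active = inhibition above the screen-wide average plus 3 SD, cut at about 13% in these data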;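 also: forskolin and galanin both at EC90 stimulate the cells; cAMP rise reported by CNG channel membrane potential dye signal; 0% = forskolin plus galanin with DMSO and 100% = forskolin alone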
SRC3 inh – SRC3 coactivator transcriptional activity inhibitors, primary screen, cell-based, luminescence | inhibition, % at 3.6 µM | actives 0.17% (n = 360,000) | AID 588352, 2011 | HEK293 GAL4-SRC3 luciferase reporter;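 active = inhibition above a per-campaign cutoff, the mean of all compounds plus 3 SD, cut at about 60% in these data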;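 also: 0% = DMSO-treated cells and 100% = gossypol-treated cells at 36 µM; higher means less SRC3-driven luciferase light from the GAL4 reporter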
NR2F2 inh – NR2F2 transcriptional activity inhibitors, primary screen, cell-based, luciferase reporter, HEK293T, luminescence | COUP transcription factor 2 (Homo sapiens), P24468 | HEK293T NGFI-A luciferase reporter | inhibition, % at 8.6 µM | actives 0.7% (n = 370,000) | AID 686940, 2013;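 active = inhibition above a per-plate cutoff, mean inhibition of test wells between control levels plus 3 SD, cut at about 38% in these data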;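 also: cells cotransfected with COUP-TFII expression vector driving the NGFI-A reporter; 0% = median of COUP-TF2 test wells and 100% = reporter-only cells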
Target sequence (P24468 whole entry, looked up): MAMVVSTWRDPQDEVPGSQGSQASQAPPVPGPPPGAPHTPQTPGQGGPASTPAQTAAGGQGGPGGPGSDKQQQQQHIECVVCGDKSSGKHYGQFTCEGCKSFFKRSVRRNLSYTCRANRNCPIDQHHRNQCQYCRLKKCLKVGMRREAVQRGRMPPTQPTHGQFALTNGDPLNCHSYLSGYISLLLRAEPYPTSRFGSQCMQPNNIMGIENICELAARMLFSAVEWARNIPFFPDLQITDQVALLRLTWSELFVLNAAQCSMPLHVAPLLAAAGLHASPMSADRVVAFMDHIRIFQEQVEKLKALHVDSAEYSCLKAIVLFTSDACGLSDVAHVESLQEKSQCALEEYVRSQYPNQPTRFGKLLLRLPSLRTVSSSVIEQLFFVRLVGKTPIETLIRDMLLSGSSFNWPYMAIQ
GalR3 antag conf – GalR3 antagonist hit confirmation, cell-based, fluorescence, triplicate; inhibition, % at 3 µM; HEK293 GalR3 CNG cAMP biosensor, membrane potential fluorescence; galR3 fused to GalR1 carboxy tail; challenged with forskolin and galanin at EC90; actives 59% (n = 1,600); shares compounds with GalR3 antag;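 active = inhibition above the primary screen's cutoff, the mean inhibition of all screened compounds plus 3 SD, cut at about 13% in these data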;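 also: 0% = forskolin plus galanin and 100% = forskolin alone with DMSO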
HEK-CNG parental – nonspecific cAMP agonists in parental HEK-CNG cells, counter-screen for GalR3 antagonist project, cell-based, fluorescence, high throughput; activation, % at 3 µM; HEK293-CNG parental cells, cAMP membrane potential fluorescence; normalised: DMSO wells 0%, forskolin wells 100%; actives 10% (n = 1,600); shares compounds with GalR3 antag; in the data active = activation above about 1.3%
An asterisk follows results filed as active; nt = no result shown. Only some compounds are listed: those with a hit (about 1.1% of all), similar ones and a draw of the others.

SMILES	SRC2 inh	LRH-1 inv ag	SRC1 inh	GalR3 antag	SRC3 inh	NR2F2 inh	GalR3 antag conf	HEK-CNG parental
COc1ccc2[nH]c3c(c2c1)CCN1C(=O)N([C@@H](C)C(=O)NCCc2ccc(OC)c(OC)c2)C(=O)[C@]31C	-26	18	-12	26*	9	-21	-1	0
CC(=O)Nc1ccc(OCC(O)Cn2c3ccccc3c3ccccc32)c(C)c1 (stereo not drawn)	11	16	6	15*	37	29	41*	-2
c1ccc(C2CCC3(CC2)CCC3NCc2cccs2)cc1 (stereo not drawn)	nt	nt	nt	nt	nt	9	nt	nt
N#CCC(=O)Nc1ccc(C(=O)OCC(=O)c2ccc3c(c2)NC(=O)CO3)cc1	-4	20	2	13*	1	-14	8	0
Nc1c(Cl)ncnc1NCc1cccnc1	20	-8	-9	4	-17	4	nt	nt
CS(=O)(=O)OC12CCCN(C1)/C(=C/c1ccc(Cl)cc1)C2 (stereo not drawn)	-20	nt	nt	nt	nt	7	nt	nt
Cc1ccc(NC(=O)OCCCN2C(=O)CCC23CCC(C)CC3)cc1C (stereo not drawn)	-30	nt	nt	nt	nt	-18	nt	nt
O=C(CSc1nnc(COc2ccccc2)n1Cc1ccco1)Nc1ccc(OCc2ccccc2)cc1	-19	nt	nt	nt	nt	1	nt	nt
CC(=O)/C=C/n1c(=S)oc2ccccc21	-42	nt	nt	15*	nt	3	2	1.6*
CSc1cccc(NC(=O)c2ccc(CN3CCc4ccccc4C3)cc2)c1	20	9	4	47*	21	36	104*	0
O=C(Nc1ccccc1)/C(=C/c1ccc(O)cc1)NC(=O)c1ccco1	9	0	4	15*	-7	0	-1	0
CC(C)(C)c1ccc2c(c1)OC(C(=O)N/N=C\c1ccc[nH]1)CO2 (stereo not drawn)	6	5	-2	-1	12	34	nt	nt
COc1ccccc1CNC(=S)NC1CCCCC1	2	-7	-10	14*	-15	-3	12	0
O=C(COc1ccccc1Br)NCCC1=CCCCC1	8	-6	1	-7	-7	-3	nt	nt
Cc1ccc(N/C(N)=N/c2nc(C)cc(C)n2)cc1	-1	7	-4	-10	36	3	nt	nt
O=C(O)CNc1ncccc1[N+](=O)[O-]	11	-3	10	17*	13	-11	-1	0
O=c1c2ccccc2nc2n1C(CSc1ccccc1)CS2 (stereo not drawn)	20	1	-3	-3	5	-1	nt	nt
CCCCc1nnc(NC(=O)c2nc3nccc(C)n3n2)s1	-18	10	4	-5	5	14	nt	nt
COc1ccc(OC)c(CN2C(=O)CSCCC2(C)c2nnnn2C2CCCC2)c1 (stereo not drawn)	2	nt	nt	nt	nt	1	nt	nt
CN1CCN(C(=S)C(=O)Nc2ccc(Br)cc2)CC1	5	-18	1	40*	14	17	4	0
O=C(O)COc1ccccc1/C=N/NC(=O)CSc1nc2ccccc2s1	1	4	-5	-2	13	15	nt	nt
O=C(Nc1ccccc1O)C(c1ccccc1)c1ccccc1	22	23	16	55*	21	26	92*	-2
COc1cc(C2NC(=O)NC(C)=C2C(=O)OCc2ccc(C)cc2)cc(OC)c1OC (stereo not drawn)	-2	9	8	-1	-9	-6	nt	nt
CC[C@@H]1/C(=C/c2ccccc2)N2C(=O)C[C@@H](c3ccccc3)N=C2N1Cc1ccc(OC)cc1OC	nt	nt	nt	nt	nt	3	nt	nt
COc1ccccc1-c1cc(C(F)(F)F)nc(S(=O)(=O)CCCC(=O)Nc2cccnc2Cl)n1	2	-7	-14	22*	4	10	22*	0
SMILES	SRC2 inh	LRH-1 inv ag	SRC1 inh	GalR3 antag	SRC3 inh	NR2F2 inh	GalR3 antag conf	HEK-CNG parental
c1ccc(-c2ccc(C3=Nn4c(nnc4-c4cccs4)SC3)cc2)cc1	-16	5	13	16*	0	11	46*	1.8*
CC(=O)N1CCOc2ccc(S(=O)(=O)NCC3CCC(C(=O)NCCC(C)C)CC3)cc21 (stereo not drawn)	-17	-3	12	-2	2	14	nt	nt
CC(C)C1N=C(NC(=O)OCc2ccccc2)NC1=O (stereo not drawn) (tested in a mixture with another compound)	-1	nt	nt	nt	nt	-29	nt	nt
COCCN(C(=O)COC(=O)CCS(=O)(=O)c1ccccc1)c1c(N)n(Cc2ccccc2)c(=O)[nH]c1=O	-26	-6	-6	14*	-10	-24	-2	0
COc1ccc(NC(=O)C(c2ccc(C)cc2)N(C)C(=O)c2ccc(=O)[nH]c2)cc1 (stereo not drawn)	5	-4	-7	13*	-9	-17	8	0
OCCNCCOc1ccccc1F	2	0	11	13*	10	-1	0	0
CN(C)c1ccc([N+](=O)[O-])cc1C(=O)O	15	12	-5	5	9	0	nt	nt
CCn1cc([N+](=O)[O-])c(C(=O)N2N=C(c3ccc(Cl)c(Cl)c3)CC2c2ccccc2O)n1 (stereo not drawn)	-4	10	-23	15*	0	-90	20*	0
CCc1nc2ccccc2c(C(=O)OCC(=O)Nc2ccc(S(=O)(=O)N3CCOCC3)cc2)c1C	4	14	15	-2	-1	14	nt	nt
COc1ccc(-c2nc3cc(NC(=O)Cc4ccc(OC)c(OC)c4)ccc3o2)cc1	-13	-3	-7	38*	3	28	11	0
CCc1ccc2c(c1)C1(NN=C(c3cccc4ccccc34)S1)C(=O)N2 (stereo not drawn)	4	14	10	23*	-2	5	2	0
COc1ccc(OC)c(S(=O)(=O)N2CCCCC2C(=O)N2CCN(c3ccccc3F)CC2)c1 (stereo not drawn)	9	nt	nt	nt	nt	-4	nt	nt
OC1(c2ccc(OC(F)F)cc2)CSC(=Nc2cccnc2)N1C1CC1 (stereo not drawn)	25	43	8	98*	-7	57*	-5	0
